PubChem BioAssay AID434959 (Broad Institute, 2010)
Out of some 30,000 compounds screened, about 110 (0.37%) were called active. The entries come from a sample that favours actives as a whole. Unmarked numbers belong to inactive results.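 Rule for the calls: active = delta delta Cp rounded down to an integer at or above 3, about 3 SD of DMSO wells; inactive = the rest.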

Assay: inhibitors of YB-1 gene expression, primary screen, cell-based, fluorescence (AID 434959);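 note: higher means less YB-1 transcript or more CDIP transcript relative to DMSO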
Conditions: U2OS, qRT-PCR YB-1 vs CDIP delta delta Cp, 16 h; hits give high values; zero = DMSO, each unit about twofold

SMILES | delta Cp (YB-1 minus CDIP)
C[C@H]1CN([C@@H](C)CO)C(=O)Cc2cc(NS(C)(=O)=O)ccc2O[C@@H]1CN(C)S(=O)(=O)c1ccc(Cl)cc1 | 0.259
C[C@@H]1CN([C@H](C)CO)C(=O)CCCn2cc(nn2)CO[C@@H]1CN(C)Cc1ccccc1C(=O)O | -0.246
C[C@H](CO)N1C[C@H](C)[C@H](CN(C)CC2CCCCC2)Oc2ccc(NC(=O)CCN3CCOCC3)cc2CC1=O | 0.315
C[C@H]1CN([C@@H](C)CO)C(=O)c2cccc(NC(=O)NC3CCCCC3)c2O[C@H]1CN(C)CC1CCCCC1 | -0.236
O=C(O)CCC(=O)N(Cc1ccccc1)Cc1cn(-c2ccccc2)nc1-c1cccnc1 | -0.539
C[C@@H]1CCCCO[C@H](CN(C)C(=O)c2ccccc2)[C@@H](C)CN([C@H](C)CO)C(=O)c2cc(NC(=O)Nc3cccc4ccccc34)ccc2O1 | -0.0616
C[C@H]1CN([C@@H](C)CO)C(=O)Cc2cc(NC(=O)Cn3cnnn3)ccc2O[C@H]1CN(C)Cc1ccc(C(=O)O)cc1 | -0.00589
CC1(C)C2CC[C@]3(C)C(C(=O)C=C4[C@@H]5C[C@@](C)(C(=O)O)CC[C@]5(C)CC[C@]43C)[C@@]2(C)CC[C@@H]1O (stereo partly specified) | 0.127
Cc1ccc(-c2cn3c4c(sc3n2)CCCC4)cc1 | 0.773
C=CCN1C(=O)[C@]2(O[C@H](CCn3cc(CCO)nn3)[C@@H]([Si](C)(C)c3ccc(OC)cc3)[C@@H]2C)c2cc(N3CCOC3=O)ccc21 | -0.00312
C[C@@H]1CN([C@H](C)CO)C(=O)CCCn2cc(nn2)CO[C@@H]1CN(C)C(=O)Nc1ccc(-c2cccs2)cc1 | -0.273
CC(C)(C)OC(=O)Nc1cccc(/C=N/NC(=O)CCCCCC(=O)Nc2ccccc2O)c1 | -0.601
Nn1c(C(=O)N2CCCC2)nc2ccccc2c1=O | 0.192
C[C@H]1CN([C@@H](C)CO)C(=O)c2cc(NC(=O)NC3CCCCC3)ccc2O[C@@H]1CN(C)S(=O)(=O)c1cccs1 | 0.092
CC(C)S(=O)(=O)NCC1CCN(Cc2cccc(OCCO)c2)CC1 | 0.112
Cc1noc(C)c1S(=O)(=O)Nc1ccc2c(c1)C(=O)N([C@@H](C)CO)C[C@H](C)[C@H](CN(C)C(=O)Nc1ccc(C(F)(F)F)cc1)O2 | -0.372
